Screening data as filed in PubChem BioAssay.
Only some compounds are listed: those with a hit (about 1.9% of all), similar ones and a draw of the others.
Ba/F3 V617F tox: reduce viability of Ba/F3 cells dependent on JAK2V617F; actives 1.1% (n = 220,000); inhibition, % at 5.6 µM; Ba/F3 EpoR-JAK2V617F viability, ATP luminescence; AID 1446;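 active = inhibition above the campaign mean plus 3 SD over all tested compounds, cut at about 24% in these data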;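 note: cytokine-independent growth of Ba/F3 cells driven by EpoR plus mutant JAK2; 0% = DMSO-treated cells and 100% = JAK inhibitor I control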
BaF3 tox: counter-screen for JAK2V617F inhibitors: parental Ba/F3 viability inhibitors; CellTiter-Glo ATP luminescence; actives 1.1% (n = 220,000); inhibition, % at 5.6 µM;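 active = inhibition above a per-campaign cutoff, the mean inhibition of all tested compounds plus 3 SD, cut at about 27% in these data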;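 note: 0% = DMSO wells and 100% = JAK Inhibitor I control wells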
APP transl inh: APP translation inhibition; inhibition, % at 2 µM; SH-SY5Y APP 5'UTR-luciferase reporter, luminescence; actives 0.82% (n = 190,000);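 active = inhibition above a set limit, derived from the sample mean plus 3 SD, cut at about 45% in these data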
IEC-6 tox: kills IEC-6 intestinal cells in KLF5 counter-screen; inhibition, % at 5 µM; IEC-6 cytotoxicity, luminescence viability; actives 0.78% (n = 290,000); in the data active = inhibition above about 22%;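 note: 0% = plate median of test compound wells and 100% = cytotoxic reference compound wells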
KLF5 inhibitor: suppresses KLF5 promoter-driven expression; DLD-1 KLF5 promoter-luciferase reporter, luminescence; inhibition, % at 5 µM; actives 0.23% (n = 290,000); AID 1700;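 active = inhibition above a per-plate limit of that plate's mean compound inhibition plus 3 SD, cut at about 60% in these data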;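 note: 0% = DMSO wells and 100% = LY294002 at 200 µM; higher means less KLF5 promoter-driven luciferase light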
BaF3 tox 2: parental Ba/F3 viability inhibition for JAK2V617F counter-screen. shares compounds with Ba/F3 V617F tox. inhibition, % at 5.6 µM. CellTiter-Glo luminescence; cells kept alive by added IL-3. actives 31% (n = 580);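 active = cell growth inhibition above the hit limit set in the earlier mutant JAK2 cell screen, cut at about 27% in these data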;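 note: plate controls were DMSO-treated cells for no effect and JAK Inhibitor I control wells for full effect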
JAK2V617F conf: confirmation: loss of viability in JAK2V617F-dependent Ba/F3 cells; shares compounds with Ba/F3 V617F tox; Ba/F3 EpoR-JAK2V617F viability, CellTiter-Glo luminescence; inhibition, % at 5.6 µM; actives 66% (n = 580); AID 1521;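 active = mean inhibition above the hit cutoff derived in the earlier primary screen, cut at about 25% in these data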;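 note: 0% = DMSO-treated cells and 100% = JAK inhibitor I control wells; higher means lower luminescence from reduced cell ATP and viability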
The depositor's hits bear a star.

For Clc1ccc(Cn2c(/C=C/c3ccco3)nc3ccccc32)cc1 the results were Ba/F3 V617F tox -2.3, BaF3 tox 27.0*, APP transl inh -9.8, IEC-6 tox 3.8 and KLF5 inhibitor -12.8.
Screening Cc1nc(N=C(N)N)nc2ccccc12 returned Ba/F3 V617F tox 33.5*, BaF3 tox 19.9, APP transl inh -22.7, IEC-6 tox 7.3, KLF5 inhibitor -7.0, BaF3 tox 2 28.9* and JAK2V617F conf 50.9*.
CC(C)(C)/C(O)=C/c1nc2cc(Cl)ccc2oc1=O was read as Ba/F3 V617F tox 36.9*, BaF3 tox 5.1, IEC-6 tox -1.4, KLF5 inhibitor -37.1, BaF3 tox 2 8.4 and JAK2V617F conf 78.3*.
Screening CCCCCC(=O)c1c(C)[nH]c(C(=O)OCC)c1C returned Ba/F3 V617F tox -3.2, BaF3 tox 0.9, APP transl inh -20.3, IEC-6 tox 0.9 and KLF5 inhibitor -31.6.
For COc1ccccc1NS(=O)(=O)c1cccc(-n2c(O)c(C=Nc3ccccc3C(=O)O)c3ccccc3c2=O)c1 the results were Ba/F3 V617F tox 24.4*, BaF3 tox 8.0, IEC-6 tox 8.4, KLF5 inhibitor 5.8, BaF3 tox 2 8.4 and JAK2V617F conf 31.9*.
Screening O=C(COC(=O)Cc1ccc(Cl)cc1)Nc1c(F)cccc1F returned Ba/F3 V617F tox -0.4, BaF3 tox 5.1, APP transl inh 5.2, IEC-6 tox -1.0 and KLF5 inhibitor -17.6.
`CCN(CC)S(=O)(=O)c1cccc(-c2n[nH]c(=S)n2/N=C/c2ccc(Br)cc2)c1` gave Ba/F3 V617F tox 2.1, BaF3 tox 94.1*, APP transl inh 9.8, IEC-6 tox -2.8 and KLF5 inhibitor -9.7.
Screening COc1cc(N=Nc2cccc(S(N)(=O)=O)c2)c2ccccc2c1N returned Ba/F3 V617F tox 3.3, BaF3 tox 2.1, IEC-6 tox 10.4 and KLF5 inhibitor -35.5.
For O=C(Cc1ccc(-c2ccccc2)cc1)Nc1ncccc1O the results were IEC-6 tox 6.6 and KLF5 inhibitor -83.6.
For O=C(/C=C/c1ccc(O)c(O)c1)c1ccc(S(=O)(=O)N2CCCCCC2)cc1 the results were Ba/F3 V617F tox 44.3*, BaF3 tox 14.7, APP transl inh 9.7, IEC-6 tox 7.8, KLF5 inhibitor -12.5, BaF3 tox 2 9.8 and JAK2V617F conf 85.2*.
Screening CSc1nn(CCc2ccncc2)c(=S)s1 returned Ba/F3 V617F tox -0.4, BaF3 tox 3.7, APP transl inh -5.5, IEC-6 tox -4.8 and KLF5 inhibitor -18.6.
Screening CCCOc1ccc(C(=O)C(CN2CCOCC2)c2ccccc2)cc1 (stereo unspecified) returned Ba/F3 V617F tox 46.2*, BaF3 tox 11.7, APP transl inh 16.8, IEC-6 tox -5.1, KLF5 inhibitor -3.0, BaF3 tox 2 9.7 and JAK2V617F conf 97.3*.
Screening COC(=O)c1ccc(NC(=O)c2ccccc2-c2ccccc2C(=O)O)cc1 returned Ba/F3 V617F tox -2.5, BaF3 tox 0.7, APP transl inh 8.6, IEC-6 tox -1.5 and KLF5 inhibitor 3.6.
For C=CCOc1c(Br)cc(CNc2ccc3[nH]c(=O)[nH]c3c2)cc1OCC the results were Ba/F3 V617F tox 32.0*, BaF3 tox 8.1, APP transl inh 3.3, IEC-6 tox 8.0, KLF5 inhibitor -0.9, BaF3 tox 2 34.7* and JAK2V617F conf 73.8*.
CC(C)N=C(NS(=O)(=O)NC(=O)c1ccccc1)c1ccccc1 was read as Ba/F3 V617F tox 5.7, BaF3 tox 12.4, APP transl inh 15.1, IEC-6 tox 5.6 and KLF5 inhibitor -12.2.
For CC(=O)C1=C(O)CC(C)(C)CC1=NCCc1nc2ccccc2[nH]1 the results were Ba/F3 V617F tox 102.0*, BaF3 tox 3.5, APP transl inh 3.4, IEC-6 tox 3.5, KLF5 inhibitor -25.6, BaF3 tox 2 -2.8 and JAK2V617F conf 3.0.
Screening Cc1ccc(NC(=S)N(CCCN2CCC(C)CC2)Cc2ccco2)cc1C returned Ba/F3 V617F tox 24.5*, BaF3 tox 13.9, APP transl inh 4.9, IEC-6 tox -4.4, KLF5 inhibitor -27.5, BaF3 tox 2 29.4* and JAK2V617F conf 46.1*.
